Key:
Assay in all cases: PBM binding z-score (relative to random genomic background probes); higher = stronger binding; sequences stand for … in GC…GCGATTGACAGCGTAGAATGAAGG
[1] = system: FXR:RXRa (NR concentration 270 nM, RXRa partner concentration 90 nM)
How it was run: (§1)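 Probes were double-stranded and carried 34-nt variable regions with direct-repeat seeds, single-nucleotide variants, half-site ablations and random human genomic background sequences, printed on custom Agilent 4×180K protein-binding microarrays. Arrays were incubated 1 h with ligand-free nuclear receptor dimers in PBS pH 7.4, 2% milk, 0.02% Triton X-100, 1 mM DTT, 0.2 mg/mL BSA and 0.4 mg/ml salmon testes DNA. Antibodies against each partner (one per run) detected binding, and scanned fluorescence was regression-normalized. Binding z-scores use the random background probes as reference.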

[2] = system: LXRa:RXRa (NR concentration 270 nM, RXRa partner concentration 90 nM)
How it was run: as §1

[3] = system: LXRa homodimer (NR concentration 270 nM)
How it was run: as §1

[4] = system: LXRb:RXRa (NR concentration 270 nM, RXRa partner concentration 90 nM)
How it was run: as §1

[5] = system: LXRb homodimer (NR concentration 270 nM)
How it was run: as §1

[6] = system: PPARa:RXRa (NR concentration 270 nM, RXRa partner concentration 90 nM)
How it was run: as §1

[7] = system: PPARg:RXRa (NR concentration 180 nM, RXRa partner concentration 90 nM)
How it was run: as §1

[8] = system: PPARg:RXRa 270nM:90nM, anti-RXR (NR concentration 270 nM, RXRa partner concentration 90 nM)
How it was run: as §1

[9] = system: PPARg:RXRa 30nM:10nM, anti-RXR (NR concentration 30 nM, RXRa partner concentration 10 nM)
How it was run: as §1

[10] = system: PPARg:RXRa 90nM:30nM, anti-RXR (NR concentration 90 nM, RXRa partner concentration 30 nM)
How it was run: as §1

| Sequence | PBM binding z-score [1] | PBM binding z-score [2] | PBM binding z-score [3] | PBM binding z-score [4] | PBM binding z-score [5] | PBM binding z-score [6] | PBM binding z-score [7] | PBM binding z-score [8] | PBM binding z-score [9] | PBM binding z-score [10] |
| --- | --- | --- | --- | --- | --- | --- | --- | --- | --- | --- |
| TAGCCTCGGTCAGATCGGGCCAGTATACGCTATA | -0.00556 | -0.383 | -0.622 | -0.821 | -0.951 | -0.586 | 0.128 | -0.706 | -0.684 | -1.07 |
| TCTAGTCGGTCACGGAGGTCACACACGACGGGTA | 4.64 | 4.8 | 4.58 | 3.54 | 0.882 | 4.58 | 5.07 | 4.97 | 3.86 | 4.54 |
| GCTATTAGTTGAAAGGGCAATCGAATGATTCTCG | 0.568 | 0.562 | 0.189 | 0.633 | -0.254 | 2.34 | 2.44 | 4.24 | 2.01 | 4.26 |
| TCGCGTAGGTTAGGGGCATTCAGAATGGCGTCGA | 0.432 | 0.41 | -0.522 | 0.996 | 0.176 | 1.04 | -0.162 | 1.01 | 1.38 | 1.41 |
| GGAACGAGGGCAAAATTGATAGCATCTGTCGACG | 0.343 | 0.168 | -0.325 | 0.129 | -0.58 | 1.03 | 1.22 | 1.52 | 0.191 | 0.732 |
| GCATATAGGTAATACAAGGTGAAGGTCCGATTGT | 0.87 | 1.46 | 0.0259 | 0.247 | -0.268 | 1.09 | 1.25 | 1.12 | 0.453 | 0.748 |
| CCGACTGGGGCAAGGTTACCCTAACGCACAGCCA | 0.301 | 0.334 | -0.217 | 0.52 | -1.15 | 1.88 | 2.75 | 3.18 | 0.752 | 2.75 |
| TCTTGTAGACCAATAGAGGTTAAGAAAGTGCGCT | 0.806 | 3.66 | 0.598 | 1.84 | 0.292 | 2.14 | 0.00378 | 1.69 | 2.88 | 1.93 |
| TGAATGAGGTTATAAGATCAGGGATCGTTGCAAA | 1.25 | 1.28 | -0.202 | 0.676 | -0.353 | 2.81 | 1.56 | 2.12 | 0.946 | 1.28 |
| CGAACTAGGTCCGAACAGGACAGTGAAGGATGAT | -0.542 | -0.905 | -0.619 | -1 | -0.811 | -1.03 | 0.576 | -0.558 | -0.414 | -0.784 |
| ATATGTAGGTTATCGGGTTATTCAGTTTGCGCAT | 1.49 | 1.81 | 1.11 | 2.23 | 1.29 | 3.81 | 6.03 | 4.99 | 2.41 | 4.37 |
| TCATATAGGTAAAAGGTGAATGTCGGTGTGGTAA | 1.81 | 1.79 | 0.481 | 1.93 | 0.156 | 5.2 | 8.83 | 8.55 | 8.35 | 9.06 |
| AGTCAAAGTTCACTAAGTAACGTAAGATTCAGCT | 4.76 | 4.94 | 3.18 | 3.15 | 1.11 | 3.95 | 5.72 | 5.28 | 2.69 | 4.76 |
| GCTAGTTGGTCAGTAAAAAGTCACACACCGGTCG | 0.351 | 0.195 | 0.138 | -0.0134 | -0.0534 | 0.217 | 0.434 | 0.856 | 0.159 | 0.726 |
| ATCTCTAGGTAAAGATAGTTCTGTGAATGCAAAT | 0.34 | 0.239 | -0.054 | 0.231 | 0.796 | 0.344 | 0.505 | 0.243 | 0.378 | 0.389 |
| GGAACGACGGCAAGTTGATAGCAGAGTTTGATGG | -0.255 | -0.528 | -0.627 | -0.839 | -0.999 | -0.669 | 0.538 | -0.859 | -0.288 | -0.679 |
| ACTATTAGTTGACTTAGGACAACCGATACGACGC | 0.502 | 0.291 | 0.606 | 0.299 | 0.989 | 0.0286 | 1.11 | 0.164 | 0.448 | 0.273 |
| CCTCGGAGGACAGAAGGTCAGAACTGTCCGCTTT | 0.99 | 1.35 | 0.337 | 1.03 | -0.707 | 1.54 | -0.0634 | 0.635 | -0.743 | 0.0441 |
| TAGCCTAGGTCCTGCGGGCCAGTATAGTGTCGGC | -1.69 | -1.08 | -1.14 | -1.49 | -1.06 | -1.2 | -0.732 | -0.789 | -0.922 | -1.13 |
| GCGACTGGGGCAAAGCAGGTTACCACAAGGTTGG | 0.61 | -0.0445 | -0.447 | 0.204 | -1.07 | 1.14 | 1.35 | 1.34 | -0.386 | 0.797 |
| ATCGACAGGTCGAGGTGAGTATAGAGAAAGGGAA | 0.437 | 0.548 | -0.71 | 0.0707 | -0.444 | 1.51 | 0.748 | 0.211 | 0.16 | 0.281 |
| ACTAGCAGACCAAGGGTCACTCAAGATTAGTCCG | 2.1 | 2.89 | 0.341 | 2.8 | -0.191 | 3.74 | 4.94 | 5.53 | 3.15 | 5.96 |
| TAGCCTAGGTCATGCTGGCCAGTATAGTGTCGGC | 3.83 | 3.03 | 0.0898 | 1.88 | -0.303 | 3.25 | 1.99 | 2.15 | 0.0868 | 1.11 |
| CCTATTAGATGACCATAAGGGCAACCGAAGCTCG | 0.824 | 0.35 | 0.303 | 0.273 | 0.565 | 0.419 | 0.753 | 0.324 | 0.147 | 0.0156 |

Source: the supplement of paper PMC6555819
